This is a sample that favours compounds with a hit; in the whole collection about 6.3% have one here.
NADH coupling: inhibitors of PK/LDH coupling enzymes, profiling panel, artefact control, biochemical, MLSMR library; 65,000 compounds, 0.02% hits; IC50, µM (top dose mostly 10 µM), for the others: at the top dose inhibition; coupled PK/LDH NADH assays, four targets;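 active = single-dose screening hits from any of four coupled enzyme assays that gave an IC50 when retested across doses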;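 also: the DPM-DC format reads NADH fluorescence rather than 340 nm absorbance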
DPM-DC inhibit: S. pneumoniae DPM-DC inhibitors, primary screen, biochemical, PK/LDH-coupled NADH fluorescence; diphosphomevalonate decarboxylase (Streptococcus pneumoniae D39); purified DPM-DC; calls only at 10 µM; 65,000 compounds, 0.49% hits; AID 556, 2006;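 active = the 320 compounds with the highest percent inhibition in the single-dose primary screen, excluding strongly autofluorescent ones, cut at about 32% in these data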;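 also: kinetic rate of NADH fluorescence loss reporting ADP formed by the decarboxylase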
Spn PMK inh: S. pneumoniae PMK inhibitors, primary screen, biochemical, mevalonate pathway, pilot trial included; inhibition, % at 10 µM; purified PMK, PK/LDH-coupled NADH absorbance 340 nm; AID 539, 2006; phosphomevalonate kinase (Streptococcus pneumoniae D39); 65,000 compounds, 0.49% hits;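 active = top-ranked compounds by inhibition in the single 10 µM screen, taking a fixed number of the strongest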;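 also: 0% = full reaction with DMSO carrier and 100% = background rate without enzyme reaction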
A340 absorber: compound light absorbance at 340 nm, profiling panel, artefact control, biochemical, MLSMR library, data from PS, PMK, MK assays | compound absorbance at 340 nm, fold over control | fold change at 10 µM | 65,000 tested, under 10 active | AID 708, 2007;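 active = at 10 µM dose, initial 340 nm absorbance at least 2 fold that of control wells; inactive = change under 2 fold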;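 also: initial absorbance extrapolated from kinetic A340 decline of NADH oxidation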
MK inhibit: S. pneumoniae MK inhibitors, primary screen, biochemical, PK/LDH-coupled NADH absorbance; mevalonate kinase [Streptococcus pneumoniae D39]; purified MK, PK/LDH-coupled NADH absorbance 340 nm; inhibition, % at 10 µM; 65,000 compounds, 0.48% hits; AID 555, 2006;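 active = ranked among the strongest by inhibition in the single 10 µM screen, a fixed top-ranked set picked for dose follow-up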
Fluor 339 460: intrinsic fluorescence of library compounds, ex339/em460 – biochemical, MLSMR library, data from DPM-DC assay, artefact control, profiling panel; 65,000 compounds, 5.5% hits; AID 709, 2007; fluorescence fold increase at 10 µM; compound autofluorescence, ex339/em460 nm, NADH buffer; active compounds read high; 1 = no-compound wells, NADH background;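 active = at 10 µM, mean starting fluorescence two-fold or more over control wells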;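 also: signal is the first read of a kinetic run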
The depositor's hits bear a star; i = inactive; · = no result shown; + = active, no number.

SMILES	NADH coupling	DPM-DC inhibit	Spn PMK inh	A340 absorber	MK inhibit	Fluor 339 460
COc1ccc(CCNc2oc(-c3ccccc3OC)nc2C#N)cc1OC	15%	·	15	1	14	3.9*
CCOC(=O)N1CCN(C(c2ccc(F)cc2)c2sc3nc(C)nn3c2O)CC1 (stereo not given)	2%	i	0	1.1	5	1.1
CCOc1cc(CN2CCN(c3ccc(C(C)=O)cc3)CC2)ccc1OC	15%	i	0	1.2	44*	1.1
N#CCCSc1ccccc1NC(=O)c1ccc(S(=O)(=O)N2CCCC2)cc1	8%	i	15	0.97	10	1.1
CCCn1nnc(NC(=O)c2cc(Br)cc(Br)c2OC)n1	3%	i	3	1	5	1.1
CC(=O)c1cc2c(cc1NC(=O)c1ccc(-n3nc(C)cc3C)cc1)OCO2	10%	·	15	1	4	2.1*
c1ccc(CC2CCN(c3nc4ccccc4n4nnnc34)CC2)cc1	3%	i	10	1.1	0	2.6*
CCOc1cccc2cc(-c3nnc(-c4ccccc4)o3)c(=O)oc12	8%	i	13	1.1	6	1.4
c1ccc(-c2nnc3sc(-c4csc5c4CCCC5)nn23)cc1	4%	i	12	1	0	1.1
CCCCN(C)CCn1c(=S)[nH]c2ccc(N3CCOCC3)cc2c1=O	11%	i	11	1.1	8	2.5*
Cc1cccn2c(=O)c3cc(C(=O)NCc4ccccc4)c(=N)n(CCCN4CCOCC4)c3nc12	6%	·	11	1	0	5.2*
CCOc1ccc(OCC)c(NC(=O)CCn2c(=O)oc3ccccc32)c1	6%	i	13	0.97	4	1.1
CCN(CC)CCOC(=O)c1c(C)oc2ccc(OC)cc12	7%	i	14	1	4	1.1
Cc1cc(C)n2cc(CSC3=NCCS3)nc2n1	1%	·	2	1	0	4.8*
COc1ccc(NC(=O)c2cnc3sccn3c2=O)cc1OC	5%	i	8	1.1	3	1
O=c1c2ccccc2nnn1CSc1nnc(-c2cccs2)n1Cc1ccccc1	31%	i	10	1	76*	1
C/C=C(\C)CN1CCN(c2ccccc2F)CC1	17%	i	0	1.1	51*	1.1
Clc1ccc(-n2nnnc2Sc2ncnc3sccc23)cc1	3%	i	14	0.98	4	1
COc1cccc2sc(Nc3nnc(-c4ccccc4Cl)o3)nc12	9%	i	5	1.1	0	1.6
COc1cc(-c2nnc(-c3ccco3)o2)ccc1OCc1ccccc1	11%	·	10	1.1	11	3.6*
CC(=O)N1CCc2cc(C(=O)CN3CCCCC3)ccc21	1%	i	1	1.1	2	1.1
CCc1nn(C(C)C(=O)NCCc2ccc(OC)c(OC)c2)c(=O)c2cc3occc3n12 (stereo not given)	11%	i	26*	1	7	1
O=c1[nH]c2ccccc2nc1Cc1ccccc1	12%	i	1	1	13	1.6
O=C(c1ccco1)c1cn(CC(=O)N2CCCCC2)c2ccccc12	10%	i	4	1.1	10	1.1
O=C(CN1CCN(S(=O)(=O)c2ccc(Br)cc2)CC1)Nc1ccc2c(c1)OCO2	2%	i	2	1.1	5	1
SMILES	NADH coupling	DPM-DC inhibit	Spn PMK inh	A340 absorber	MK inhibit	Fluor 339 460
CCOC(=O)c1c(-c2ccc(C)s2)csc1NC(=O)c1ccco1	4%	i	4	1.1	0	3.5*
COCC(=O)Nc1nc2n(n1)C(c1ccccc1)CC(c1ccc(OC)cc1)N2 (stereo not given)	8%	i	3	1.1	8	2.7*
Cc1c(OCc2nn[nH]n2)ccc2c(-c3ccccc3)cc(=O)oc12	3%	i	9	1.1	0	1.4
N#Cc1cc2c(=O)n3ccccc3nc2n(Cc2cccnc2)c1=O	8%	·	9	1.1	7	3.8*
Cc1cc(Oc2ccccc2)nc2ccc(O)cc12	6%	·	4	1.1	8	2.1*
C=CCn1c(N)cc(=O)nc1SCC(=O)N1CCN(c2ccc(F)cc2)CC1	4%	i	5	1	6	1.1
CCOC(=O)c1c(NC(=O)c2cc(C3CC3)on2)sc2c1CCCC2	14%	·	27*	1.1	0	2.1*
CCCCc1cc(=O)oc2cc(OCc3nn[nH]n3)c(Cl)cc12	7%	i	12	1.1	3	2.5*
COc1ccc(-c2nc(N)n(C(C)=O)n2)cc1	4%	i	9	1.1	2	1.1
COC(=O)C1=CN(C(C)C)C=C(C(=O)OC)C1c1cccc(OC)c1	4%	·	4	1.1	4	2.2*
CCCCS(=O)(=O)c1sc2nc(C)cc(C)c2c1N	13%	i	5	1.1	8	2*
CCCCn1cnc2c(cnn2-c2ccc(F)cc2)c1=O	6%	i	13	0.98	5	1.1
COc1ccc(-c2csc(/C(C#N)=C(\O)CSc3nccn3C)n2)cc1OC	5%	i	12	1.1	1	0.96
CCCN(CCO)Cc1cccc(Cl)c1	14%	i	0	1.1	41*	1.1
CC(=O)Nc1nc(C)nc(C)c1C(C)=O	3%	i	6	1	·	1.1
CCCCCC(=O)Nc1cc(N(C)C)nc2ccccc12	2%	·	4	1.1	0	2.2*
COC(=O)c1[nH]c2cccc(OC)c2c1NC(=O)CN1CC2(C)CC1CC(C)(C)C2 (stereo not given)	6%	i	4	1	1	2*
COC(=O)c1cc(OC)c(OC)cc1NC(=O)Nc1ccccc1OC	14%	·	13	1	15	2.1*
CCN(CC)S(=O)(=O)c1ccc(C(=O)OCC(=O)N2CCN(C(=O)c3ccco3)CC2)cc1	16%	i	0	1	48*	1.1
COc1ccc2c(-c3cccnc3)cc(=O)[nH]c2c1	6%	i	11	1	3	2.1*
Cc1noc(C)c1CSc1nc2ccccc2n1CCc1ccccc1	7%	i	17	1	3	1.1
CCCCn1c(SCC(=O)Nc2ccc3c(c2)OCO3)nc2c1c(=O)n(C)c(=O)n2C	7%	i	16	0.99	6	1
Cn1c(C(=O)N2CCCc3ccccc32)cc2sccc21	7%	i	21	1.1	0	1
OCCCc1nc2n(n1)C(c1ccccc1)C=C(c1ccccc1)N2 (stereo not given)	11%	i	0	1.1	10	1.9
COc1cc(CNC2CCCC2)cc(OC)c1	14%	i	0	1.1	41*	1.1
